Pf apPOL block: Pf-apPOL DNA polymerase inhibition; Recombinant Pf-apPOL, molecular beacon fluorescence, 1.5 h; inhibition, % at 10 µM; actives 0.25% (n = 210,000); AID 1794808
mHTT CaM bind: inhibitors of human mutant huntingtin-calmodulin interaction; AlphaScreen His-mHTT/GST-CaM binding, luminescence; inhibition, % at 15 µM; actives 3.6% (n = 190,000);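 also: 0% = both proteins with DMSO and 100% = one protein alone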
* = called active by the depositor; . = not tested or not shown. Only some compounds are listed: those with a hit (about 3.6% of all), similar ones and a draw of the others. Rule as the data show it: active = inhibition above about 50%; inactive = the rest.

SMILES	Pf apPOL block	mHTT CaM bind
Cc1cnc(C(=O)NCCn2nc(-c3ccco3)ccc2=O)cn1	2.0	-13.3
CC1CN(C(=O)c2ccc(C#N)cc2)c2ccccc2O1 (stereo not drawn)	-1.4	-5.1
O=C(Nc1ccc(F)cc1)C1CC(=O)N(C2CCCCC2)C1 (stereo not drawn)	-6.1	-1.3
COCCn1cc2c3c(cccc31)CN(C(=O)NCc1ccc(OC)cc1)CC2	2.1	8.7
O=[N+]([O-])c1cccc2c1NC(c1ccccc1F)C1CC=CC21 (stereo not drawn)	-1.6	75.0*
CN1C(=O)c2ccccc2C(C(=O)Nc2ccc(F)cc2Cl)C1c1ccc(F)cc1 (stereo not drawn)	-5.6	-2.0
CN(C)c1ncncc1N1CCC(C(=O)N2CCCC2)CC1	4.5	-4.7
O=C(Nc1ccc(Oc2ccccc2)cc1)C1CC(=O)N(c2ccccc2Cl)C1 (stereo not drawn)	-0.2	72.2*
CN1CCCc2cc(C(=O)NCc3ccc(F)cc3)sc21	-3.8	13.5
C=CCn1c(SCc2ccc(OC)cc2)nnc1-c1ccc(OC)cc1	-1.6	1.0
Cn1cnnc1SCc1ccc(C(=O)c2ccccc2)cc1	-2.2	-1.7
CCOC(=O)c1sc(NC(=O)c2ccc([N+](=O)[O-])s2)nc1-c1ccccc1	-5.7	-10.7
CCc1cc(C(=O)COc2ccc(F)cc2)c(O)cc1O	-3.6	-0.6
Cc1cccc(C(=O)Nc2cc(C)on2)c1	-11.2	-8.3
CCC(=O)NC1CCN(c2ccccc2C(=O)N2CCc3ccccc3C2)CC1	-36.1	31.3
O=C(c1ccc2c(c1)OCO2)N1CCC(CCOCc2ccccc2F)CC1	-1.4	-6.1
COc1ccc2oc(=O)c(-c3csc(NC(C)=O)n3)cc2c1	3.2	-6.0
COc1cc(C2C(C#N)=C(N)Oc3n[nH]c(-c4ccc(Br)cc4)c32)cc(OC)c1O (stereo not drawn)	-8.2	87.0*
CCn1nc(CNC(=O)c2ccccn2)c2ccccc21	-9.0	-0.2
CC(C)(C)c1cc(S)cc(C(C)(C)C)c1O	.	12.8
COc1cccc(C2C=C(c3ccc(F)cc3)Nc3ncnn32)c1OC (stereo not drawn)	-5.1	56.0*
Oc1ccc(I)cc1C=Nc1cc(Cl)ccc1O	-7.2	38.0
O=C(Nc1cccc(Cl)c1)N1CCC2(CC1)Nc1cc(F)ccc1-n1cccc12	1.3	94.2*
CC(C)CCNC(=O)c1cc(N2CCCC(C)C2)nc2ccccc12 (stereo not drawn)	0.0	-21.9
Cc1ccccc1C(=O)N1CCc2cn(C)c3cccc(c23)C1	-0.9	19.7
SMILES	Pf apPOL block	mHTT CaM bind
CC(Oc1ccccc1)C(=O)N1CCc2c(c(C(=O)NCc3ccccc3)nn2C)C1 (stereo not drawn)	-6.8	55.0*
O=C(Cc1ccccc1F)N1CCC(CCOc2ccncc2)CC1	-4.1	3.2
COc1cc(OC)c(C=Nc2ccccc2)cc1Br	-2.2	4.0
Cc1ccc(C2CC(c3cccn3C)=NN2C(=O)CN(C)C(=O)C2CCC2)cc1 (stereo not drawn)	-7.6	53.9*
COCCC1CCN(C(=O)c2ccccc2OC)CC1	-2.2	-3.3
Cc1ccc(N2CCN(C(=O)c3ccnc(N4CCNC(c5ccccc5)C4)c3)CC2)cc1 (stereo not drawn)	-5.5	23.9
COc1cccc(-c2cn3ccn(-c4ccccc4OC)c(=O)c3n2)c1	-5.5	-1.0
Cc1ccc(C)c(NC(=O)N2CCCC2c2c(C)noc2C)c1 (stereo not drawn)	-6.1	4.4
CCCc1nnc(NC(=O)C(CC)Sc2nnnn2-c2ccccc2)s1 (stereo not drawn)	-2.6	-1.5
NC(=O)c1ccccc1OCC(=O)Nc1ccc(Br)cc1	0.5	-6.2
NC(=S)N1N=C(c2ccccc2)CC1c1ccccc1 (stereo not drawn)	.	7.5
Cc1ccc(C(=O)N=C2SCCN2C(=O)c2ccc(C)s2)s1	0.2	87.0*
O=C(Nc1nnc(-c2ccco2)o1)c1c[nH]c2ccccc12	-27.7	72.5*
O=c1oc2c(-c3ccc(Br)cc3)cc(O)cc2s1	5.3	34.0
CC(C)(C)C1=CC(=O)c2c(ccc(C(C)(C)C)c2O)C1=O	3.1	58.0*
CN(C)c1cccc(C(=O)N2CCC(CCOc3ccccc3)CC2)c1	-1.6	86.2*
CC1C(=O)N(c2cccc(Br)c2)CCN1C(=O)C(C)(C)C (stereo not drawn)	-6.9	-4.4
CS(=O)(=O)N(Cc1ccccc1Cl)c1ccc(C(=O)N2CCc3ccccc3C2)cc1	-1.3	97.8*
Cc1nc(Nc2ccccn2)sc1C(=O)N1CCc2ccccc2C1	0.7	26.3
CC1=CC(=O)C=C(C)C1=NS(=O)(=O)c1ccccc1	4.6	5.0
O=C(Nc1nnc(-c2ccno2)o1)c1ccc2ncsc2c1	57.1*	90.0*
O=C(NCc1ccccc1)Nc1cccc(-c2ccc(N3CCCC3)nn2)c1	-51.6	84.6*
NC(C(=O)O)(c1ccccc1)C1CCC1 (stereo not drawn)	-1.9	.
CN(C)CCNC(=O)C1CCc2sc(C(=O)N3CCCCCC3)cc2C1 (stereo not drawn)	-3.6	1.2
N#Cc1c2c(c(NCCN3CCOCC3)n3c1nc1ccccc13)CCCC2	-1.1	-4.0
SMILES	Pf apPOL block	mHTT CaM bind
OC1(c2ccccc2)CCN(Cc2ccccc2)C1 (stereo not drawn)	-3.8	-3.6
Cc1ccc(C)c(S(=O)(=O)N=C2C=CC(=O)C(Br)=C2)c1	-1.6	65.0*
CCc1ccc(C(=O)N2CCC3(C2)C(=O)Nc2ccccc23)cc1 (stereo not drawn)	-5.3	42.5
Cc1ccccc1C1CCCN1C(=O)Cc1ccc(Cl)cc1 (stereo not drawn)	1.4	58.0*
CCc1cccc2sc(NC(=O)NCCOC)nc12	-2.6	-11.1
COc1ccc(NC(=O)C2CC(=O)N(c3ccccc3)C2)cc1 (stereo not drawn)	2.5	0.1
COc1ccc(S(=O)(=O)N2CCN(c3cccc(Cl)c3)CC2)cc1	-16.5	-8.3
O=[N+]([O-])c1ccc(S(=O)(=O)/C=C/C=C/N2CCCCC2)cc1	6.6	93.0*
O=C1NN(c2cccc(Br)c2)C(=O)/C1=C/c1ccc(O)cc1	1.3	26.0
N#CC1=C(N)C(C#N)(C#N)C(c2ccccc2I)C2CCCC=C12 (stereo not drawn)	-3.2	11.0
Cc1cc(C(=O)Nc2nnc(-c3csc(C)n3)o2)c(C)o1	8.8	77.6*
O=C(Nc1ccc(N2CCCC2)cc1)C(Cl)(Cl)Cl	-8.6	73.6*
CC(C)(C)N=C1Nc2ccccc2CNC12CCN(C(=O)Cc1ccccc1F)C2 (stereo not drawn)	-9.7	53.2*
Cc1ccc(C(=O)N2CCC(CCNS(=O)(=O)c3ccccc3)CC2)cc1	-3.2	36.6
O=[N+]([O-])c1ccc(C=NC2=NN(c3ccccc3)CC2)cc1	2.7	59.0*
O=C1CCN(Cc2ccccc2)CCN1[C@H](CSc1ccccc1)Cc1ccccc1	-2.7	37.7
CCN1CCN(c2ncc3c(n2)CCN(CCc2ccccc2)C3)CC1	-6.6	96.6*
